Laboratory results as given in PubChem BioAssay AID431 (Sanford-Burnham Center for Chemical Genomics, 2006).
The whole screen tested about 63,000 compounds, of which about 1,100 (1.7%) were called active. This excerpt belongs to a sample that is enriched for actives. Results with a measured potency or affinity are listed apart. Values without a mark were called inactive.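 How the source made its calls: active means compounds whose percent cytotoxicity in the single-dose primary screen, scaled between solvent and toxic-drug controls, exceeds 50; inactive means the rest.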

Assay: viability loss of HPDE-C7K cells – cell-based, fluorescence, HTS, primary screen (AID 431);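 further: 0% = DMSO solvent wells and 100% = doxorubicin-treated wells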
Settings: HPDE-C7K KRASV12 cells, Alamar Blue viability, 48 h; at 10 µM; hits give high values

| SMILES | cytotoxicity |
| --- | --- |
| COc1ccc(OC)c(-c2nnc(NC(=O)C(C)Sc3nncn3C)s2)c1 (configuration not stated) | 4.7% |
| COc1ccc2[nH]c(C(=O)O)c(CCC(=O)O)c2c1 | 1.5% |
| CC1=CC(C)(C)N2C(=O)C3(C(C#N)=C(N)Oc4cc(O)ccc43)c3cccc1c32 (configuration not stated) | 74.3% (active) |
| Nc1c(Br)cc(Br)c(N2CCCC2=O)c1Br | 0.5% |
| COc1ccc(S(=O)(=O)N(CC(=O)O)c2ccccc2)cc1 | 8.5% |
| CCCNC(=O)Nc1cc(OCC)c(N2CCOCC2)cc1OCC | 2.8% |
| COc1ccc(-c2noc(CCC(N)=O)n2)cc1OC | 7.2% |
| OCCNc1ncnc2c1c(-c1ccccc1)c(-c1ccccc1)n2Cc1ccco1 | 21.6% |
| COCCNC(=O)CN1CCOc2ccccc21 | -4.3% |
| c1coc(-c2nc3nc4ccccc4n3nc2-c2ccco2)c1 | 67.4% (active) |
| N#CC(C(=O)NCc1ccccc1)c1nc2ccccc2nc1N1CCCC1 (configuration not stated) | 8.4% |
| O=C(CCOc1ccccc1)OCC(=O)c1cc2ccccc2o1 | -20.1% |
| COC(=O)C1=C(C)N(c2ccc(F)c(Cl)c2)C(=O)C1 | 0.2% |
| O=S(=O)(c1ccc(Nc2ccc3c(c2)OCO3)nc1)N1CCOCC1 | -0.1% |
| CCCOC(=O)CSC1=C(C#N)C(c2ccc3c(c2)OCO3)CC(=O)N1 (configuration not stated) | 61.7% (active) |
| N=c1n(CCN2CCCCC2)c2ccccc2n1CC(O)COc1ccccc1 (configuration not stated) | 16% |
| Cn1c(NCCO)nc2c(c1=O)C1(CCCCC1)Cc1ccccc1-2 | 10.5% |
| Cc1ccc(-n2ncc3c(NCc4ccco4)ncnc32)c(C)c1 | 5.4% |
| CCc1ccc(OCc2nc(-c3ccccn3)no2)c(Br)c1 | 30.6% |
| CCOc1ccc(NC(=O)CSc2nnc(C)n2CCCOC)cc1 | -3.5% |
| O=C1c2[nH]nc(-c3ccccc3O)c2C(c2ccccc2)N1Cc1ccco1 (configuration not stated) | 32.3% |
| COc1ccc(C(=O)CSc2nnc(-c3ccco3)n2C)cc1 | 5.8% |
| O=C1NC(c2ccncc2)Nc2ccccc21 (configuration not stated) | -12.1% |
| CCC1CCCCN1c1nc(-c2cccc(OC)c2O)nc2ccccc12 (configuration not stated) | 8.3% |
| O=c1oc2ccccc2n1CCn1c2ccccc2c2nc3ccccc3nc21 | 14.9% |
| CCOC(=O)c1[nH]c2c(c1C)C(=O)CC(c1ccc(OC)c(OC)c1)C2 (configuration not stated) | -13.1% |

| SMILES | cytotoxicity |
| --- | --- |
| CN(C)S(=O)(=O)c1cccc(COC(=O)C2=COCCO2)c1 | -1.6% |
| C=CCNc1nnc(SC2CC(=O)N(c3ccc(OC)cc3)C2=O)s1 (configuration not stated) | 77.3% (active) |
| Cc1ccc2c(c1)c1c3n2CCN(C(=O)C2CC2)C3CCC1 (configuration not stated) | -2.9% |
| CC(=O)c1c(N2CCCCC2)nc(=O)n(-c2ccccc2)c1C | -16.3% |
| CCOC(=O)c1c(NC(C)=O)no[n+]1[O-] | -10.4% |
| COc1ccc(-c2cc(-c3cc(F)ccc3O)[nH]n2)cc1OC | 8.8% |
| O=C(CCc1ccccc1)Nc1ccc(NC(=O)c2ccco2)cc1 | -8.3% |
| Cc1nnc(SCC(=O)n2c3c(c4ccccc42)CCCC3)s1 | 6.2% |
| CC(=O)NCCCc1c[nH]c2ccc(Cl)cc12 | 5.3% |
| c1coc(-c2nnc(SCc3cn4ccccc4n3)o2)c1 | -5.9% |
| c1ccc(-c2nnc(-c3ccccn3)nn2)nc1 | 8.9% |
| COc1ccc(C(NC(C)=O)c2ccc3cccnc3c2O)c(OC)c1 (configuration not stated) | -6.2% |
| CCCCCc1cc(O)c2c(C)cc(=O)oc2c1 | 39.2% |
| O=S(=O)(Nc1cccnc1)c1ccc2c(c1)OCCO2 | 1.8% |
| COC(=O)COc1ccc(NC(=O)C2CCCO2)cc1 (configuration not stated) | -3% |
| COCCn1c(SC(C)C(=O)Nc2ccc3c(c2)OCCO3)nc2ccccc2c1=O (configuration not stated) | -20.1% |
| C[C@]12CC[C@@H]3c4ccc(O[C@@H]5O[C@H](C(=O)O)[C@@H](O)[C@H](O)[C@H]5O)cc4CC[C@H]3[C@@H]1C[C@@H](O)[C@@H]2O | -13.5% |
| O=C(c1ccccc1C(=O)N1CCN(c2ccccc2F)CC1)N1CCN(c2ccccc2F)CC1 | 4% |
| O=C(Nc1cc(C(F)(F)F)ccc1N1CCOCC1)c1cccnc1 | 2.2% |
| CC1CCCCN1CC(=O)Nc1sc2c(c1C#N)CCC2 (configuration not stated) | -11.1% |
| CCCCOC(=O)c1ccc(NC(=O)c2cnccn2)cc1 | 10.3% |
| CN(C)c1ccc(-c2nn3c(-c4ccc(Cl)cc4Cl)nnc3s2)cc1 | 50.5% (active) |
| CCOC(=O)Cc1csc(NC(=O)CSc2ncnc3c2cnn3-c2ccccc2Cl)n1 | 50% (active) |
| COc1ccc2cc(CN(Cc3ccco3)Cc3nnnn3C3CCCCC3)c(=O)[nH]c2c1 | 22.4% |
| O=C(O)COc1ccc(Oc2ccccc2)cc1 | 10.4% |
| Cc1cc(C)c2ccc(N)nc2c1O | 121% (active) |

| SMILES | cytotoxicity |
| --- | --- |
| O=C(c1ccco1)N1CCN(c2ncnc3c2[nH]c2ccc(Br)cc23)CC1 | 10% |
| CCOc1ccc(C)cc1S(=O)(=O)N1CCCCC1 | 7.7% |
| CCc1nnc(NC(=O)c2cnccn2)s1 | -15.3% |
| COc1ccccc1CN(Cc1ccco1)S(=O)(=O)c1ccc(-n2cnnn2)c(OC)c1 | 20.8% |
| NC(=O)c1ccc(N2CCCCC2)c(N2C(=O)C3C4C=CC(C4)C3C2=O)c1 (configuration not stated) | 2.5% |
| Cc1cc(O)c(-c2cc(C(=O)Nc3ccc(S(=O)(=O)N4CCOCC4)cc3)[nH]n2)cc1C | 6.5% |
| Cc1ccc2c(c1)nnn2C1CCN(CC(=O)Nc2ccc3c(c2)OCCO3)CC1 | -7.5% |
| CCCn1c(=O)c(C(=O)Nc2nnc(C)s2)c(O)c2ccccc21 | 62.2% (active) |
| C=C(C)COc1ccc(-c2n[nH]c(C)c2Oc2ccccc2OC)c(O)c1 | 66.1% (active) |
| CNC(=O)C1CC(=O)N(Cc2ccc3c(c2)OCO3)C(=Nc2ccc(F)cc2)S1 (configuration not stated) | -2.3% |
| O=C(CN1CCN(c2ccccc2F)CC1)Nc1ccccc1F | -7% |
| CCN(CC)c1ccc2c(c1)OC(N)=C(C#N)C2c1cccnc1 (configuration not stated) | 70.8% (active) |
| Cc1cc(N2C(=O)C(=O)/C(=C(/O)c3ccc(F)cc3)C2c2ccc(Cl)cc2)no1 (configuration not stated) | 37.6% |
| COC(=O)/C=C1\NCCSC1=O | 35.9% |
| CC(NS(=O)(=O)c1ccc(F)cc1)C(c1cccs1)N1CCN(C)CC1 (configuration not stated) | -12.3% |
| Cc1ccccc1Cn1ccc(NC(=O)c2cnn3c(C(F)(F)F)cc(-c4ccco4)nc23)n1 | 42.2% |
| N#Cc1c(NC(=O)CCN2C(=O)c3ccccc3C2=O)oc(-c2ccccc2)c1-c1ccccc1 | 2.4% |
| CC1(C(=O)O)CC(C)(C(=O)O)CC(C)(C(=O)O)C1 (configuration not stated) | -1.4% |
| COc1ccc(-c2cnc(SCC(=O)Nc3cc(C)on3)n2Cc2ccco2)cc1 | 0.3% |
| COc1ccc(CCNc2ncnc3[nH]ncc23)cc1OC | -5.5% |
| COc1cc2c(cc1OC)C1Cc3ccc(OC)c(OC)c3CN1CC2 (configuration not stated) | -5% |
| CCCCc1ccc(NC(=O)COCC)cc1 | -2.8% |
| O=C(COc1ccccc1)Nc1ccccc1N1CCCCC1 | -5.3% |
| COc1ccccc1-c1nnc2sc(-c3cc4ccccc4o3)nn12 | 61.8% (active) |
| CCOC(=O)C1=C(CSc2nc3c(cc2C#N)CN(C)CC3)OC(N)=C(C#N)C1c1ccccc1 (configuration not stated) | 14.3% |
| CCN1C(=O)c2cccc3c(NC(=O)c4ccc(S(=O)(=O)N(C)C)cc4)ccc1c23 | 0% |

| SMILES | cytotoxicity |
| --- | --- |
| CC(C)CC(=O)Nc1ccc(-c2cn3ccsc3n2)cc1 | 56.7% (active) |
| CCOC(=O)c1c(NC(N)=O)sc(C)c1C | 7.3% |
| CC(=O)NC1(C(F)(F)F)C(=O)Nc2c1c(=O)[nH]c(=O)n2Cc1ccco1 (configuration not stated) | -16.1% |
| COc1ccc2[nH]c(=O)c(CN(Cc3ccco3)C(=O)c3ccccc3)cc2c1 | -1.9% |
| COC(=O)C1C(=O)C2=C(CC1C)NC(=O)CC2c1ccc(O)c(OC)c1 (configuration not stated) | -9.5% |
| CCOC(=O)c1c(C)oc2c1c(/C=N/c1ccccn1)c(O)c1ccccc12 | 4.3% |
| CCC1CCCCN1C(=O)CSc1nc(N)c(NC(=O)c2ccco2)c(=O)[nH]1 (configuration not stated) | -21.6% |
| CN(C(=O)c1ccc2c(=O)n3c(nc2c1)CCCCC3)c1ccccc1 | -5.5% |
| Cc1nc(NC(=O)c2ccccc2)sc1-c1csc(NCc2ccco2)n1 | 73.6% (active) |
| Cc1ccc(NC(=O)CC2SCCNC2=O)cc1Cl (configuration not stated) | -0.4% |
| O=C(CSc1nnc(-c2cc3ccccc3cc2O)n1Cc1ccco1)c1ccc(F)cc1 | 13.1% |
| CCSc1nnc(NC(=O)c2ccc(C)o2)s1 | -3.8% |
| O=C(NCCCc1ccccc1)c1ccccc1O | -6.1% |
| Cc1ccc2nc(NC3=NCN(Cc4ccco4)CN3)nc(C)c2c1 | 8.2% |
| CCOc1cc(NC(=O)c2ccccn2)c(OCC)cc1NC(=O)CC(C)C | 9.9% |
| C=CCOC(=O)c1[nH]c2c(c1C)C(=O)CC(c1ccco1)C2 (configuration not stated) | 67.6% (active) |
| COC(=O)c1c(F)c(F)c(N2CCOCC2)c(F)c1F | -3.4% |
| CC(=O)Oc1c(Cl)c(N2CCOCC2)c(OC(C)=O)c2ccccc12 | -27.5% |
| CCC(C)(C)n1nnnc1C(c1ccc(C)cc1)N1CCN(Cc2cccnc2)CC1 (configuration not stated) | -32% |
| O=C(CCc1ccccc1)Nc1ccc(N2CCOCC2)cc1 | 2.6% |
| Cc1ccccc1OCC(O)Cn1c(SC(C)C)nc2c1c(=O)[nH]c(=O)n2C (configuration not stated) | -16.9% |
| Nc1nnnn1/N=C/c1cccc(Oc2ccccc2)c1 | -6.8% |
| CCOc1ccc(-c2cc(C(=O)N3CCN(C)CC3)c3ccccc3n2)cc1 | -12.4% |
| O=S(=O)(c1ccc(S(=O)(=O)N2CCCC2)cc1)N1CCCCCC1 | -15% |
